From paper PMC4552634, “A New Set of Chemical Starting Points with Plasmodium falciparum Transmission-Blocking Potential for Antimalarial Drug Discovery” (PLoS ONE, 2015)
Like-named read-outs stand apart in the source and are kept apart here. Hit rate of the full screen: of about 13,000 compounds, about 3,200 (25%) showed an effect of 50% or more. This is one part of the list.

Test system: P. falciparum stage V gametocytes
Design: BacTiter-Glo ATP luminescence viability of purified stage V gametocytes in 384-well plates, per cent inhibition versus DMSO
Conditions: 48 h, 5 µM, inhibitor

Row | Compound | % Inhibition | % Inhibition (% Inhibition)
1 | COc1cc(Cc2cnc(N)nc2N)cc(OCCCCC#N)c1OC [TCMDC-138035] | -14.37% | 
2 | CCCc1cc(OC)c(CC2c3cc(O)c(Cl)cc3C(c3ccccc3)CN2C)cc1OC (stereo not drawn) [TCMDC-137432] | 12.27% | 
3 | O=C(/C=C/c1ccc(Cl)c(Cl)c1)N1CCC(CNCc2cccc3cc[nH]c23)CC1 [TCMDC-134168] | -34.36% | 
4 | CC(C)(C)c1ccc(CN2CCCCC(NC(=O)c3cc(-c4cccc(Cl)c4)cs3)C2)cc1 (stereo not drawn) [TCMDC-134468] | -11.91% | 
5 | CCOC(=O)c1ccc(N2CCCCC2)c(NC(=O)C(Cl)(Cl)Cl)c1 [TCMDC-125786] | -22.75% | 
6 | CC(=O)Nc1ccc(CN(Cc2ccc(C)cc2)Cc2cccc(Oc3ccccc3)c2)cc1 [TCMDC-140147] | 4.246% | 
7 | O=C(Nc1ccc(-c2nc3ccccc3[nH]2)cc1)c1ccc(S(=O)(=O)N2CCCCCC2)cc1 [TCMDC-125712] | -20.46% | 
8 | CC(=O)Nc1nc(C(=O)Nc2cccc(-c3ccc(-c4nc5ccccc5[nH]4)cc3)c2)cs1 [TCMDC-137127] | 61.93% | 
9 | N#Cc1ccc(-c2cnc3ccc(NCCc4cccnc4)nn23)cc1 [TCMDC-136679] | 23.92% | 
10 | CC(C)CCCC(C)(C)NC[C@@H](O)[C@H](Cc1ccccc1)NC(=O)c1cccc(CCC2CC2)c1 [TCMDC-136602] | 71.1% | 
11 | CCNC(C)(C)CN(Cc1ccc(-c2ccc(C(F)(F)F)cc2)cc1)C(=O)Cn1c(SCc2ccc(F)cc2)nc(=O)c2c1CCC2 [TCMDC-140977] | 131.5% | 
12 | COc1c(CNCCCCCCNCc2cc(Cl)c3ccccc3c2OC)cc(Cl)c2ccccc12 [TCMDC-137958] | 32.17% | 
13 | CC(C)CCCC(C)NC[C@@H](O)[C@H](Cc1ccccc1)NC(=O)c1cc(N2CCCC2=O)cc(N(c2ccccc2)S(C)(=O)=O)c1 (stereo partly drawn) [TCMDC-138851] | 82.88% | 
14 | CC(Nc1nc(Nc2ccc(F)cc2)nc(SCC(N)=O)n1)c1ccccc1 (stereo not drawn) [TCMDC-125832] | -31.65% | 
15 | COc1ccc(OC)c2c1CCN(CCN1CCC(C(=O)Nc3ccc(C(=O)Nc4ccc(Cl)cc4)cc3)CC1)C2 [TCMDC-138820] | 2.402% | 
16 | CCc1nc(N)nc(N)c1-c1ccc(Cl)cc1 [TCMDC-125860] | 8.374% | 
17 | COc1ccc(-c2ccc3c(-c4cccc(S(C)(=O)=O)c4)cnc(N)c3c2)cc1 [TCMDC-134494] | 3.475% | 
18 | c1ccc2cc3c(Nc4ccc(N5CCCCC5)cc4)ccnc3cc2c1 [TCMDC-123505] | -37.48% | 
19 | CN(C)CCC=C1c2ccccc2Sc2c(O)cc(Cl)cc21 [TCMDC-123466] | -77.93% | 
20 | c1ccc(C23N=C(Nc4nc5ccccc5[nH]4)NC2(c2ccccc2)NC(Nc2nc4ccccc4[nH]2)=N3)cc1 (stereo not drawn) [TCMDC-139082] | -85.59% | 
21 | Cn1nc(C(F)(F)F)c(-c2ccc(Br)cc2)c1NC(=O)Nc1ccc(F)cc1F [TCMDC-124576] | 44.22% | 
22 | Cc1cccc2[nH]c(-c3cccc(-c4cccc(NC(=O)CNC(=O)c5ccc(O)cc5)c4)c3)nc12 [TCMDC-136818] | -5.376% | 
23 | NC(=O)c1cccc(CNCc2ccc(-c3cccc(-c4nc5ccccc5[nH]4)c3)cc2)c1.O=C(O)C(F)(F)F [TCMDC-132570] | 70.11% | 
24 | O=C(CCCCCNC(=O)c1ccc(O)c(-c2ccc(Cl)c(Cl)c2)c1)NCCN1CCCCC1 [TCMDC-140856] | 8.201% | 
25 | COc1ccc2nc(Nc3nc4ccncc4[nH]3)sc2c1 [TCMDC-131950] | 20.19% | 
26 | CNC(=O)c1cc(Nc2nnc(-c3ccc(C)c(S(=O)(=O)NC4CCCCC4)c3)c3ccccc23)ccc1OC [TCMDC-125661] | -9.997% | 

Row | Compound | % Inhibition | % Inhibition (% Inhibition)
27 | Cc1cc(NC(=O)[C@H](CC2CCCCC2)Nc2ccc(C#N)c3ccccc23)ccc1F [TCMDC-136627] | 3.721% | 
28 | Cc1[nH]c(C)c(-c2ccc(Oc3cc(Cl)cc(Cl)c3)cc2)c(=O)c1Cl [TCMDC-137391] | 69.19% | 
29 | Cc1ccccc1C1CCN(C2CCC(NC(=O)c3cncc(-c4ccccc4)c3)CC2)CC1 (stereo not drawn) [TCMDC-134111] | -71.64% | 
30 | CN(C)CCNc1ncnc2c1[nH]c1ccc(Br)cc12 [TCMDC-124584] | 3.603% | 
31 | NCc1cccc(-c2cccc(CN(C(=O)Nc3ccccc3)C3CCN(Cc4ccccc4)CC3)c2)c1 [TCMDC-140583] | 102.4% | 
32 | CC(CN(C)C)C(=O)Nc1ccc(-c2ccc(-c3nc4ccc(C(F)(F)F)cc4[nH]3)cc2)cc1 (stereo not drawn) [TCMDC-137113] | -54.47% | 
33 | CC(C)Cc1cnc2nc(N)nc(N)c2c1 [TCMDC-137923] | 48.38% | 
34 | COc1cc(CNc2ncc(-c3ccsc3)c(-c3nccs3)n2)cc(OC)c1 [TCMDC-124844] | 31.51% | 
35 | COc1ccc2c(NN=Cc3ccc(F)cc3)cc(C)nc2c1 [TCMDC-142086] | 107.2% | 
36 | CC1CN(Cc2cccc(-c3ccc(-c4nc5cc(F)ccc5[nH]4)cc3)c2)CC(C)O1.O=C(O)C(F)(F)F (stereo not drawn) [TCMDC-133818] | 13.23% | 
37 | Nc1ccc(-c2nc3cc(C4=N[C@H]5CCCC[C@H]5N4)ccc3o2)cc1[N+](=O)[O-] [TCMDC-137253] | 108.2% | 
38 | CC(C)(C)c1ccc(NC(=O)Nc2ccc(Cn3ncc(N4CCCNCC4)c(Cl)c3=O)cc2)cc1 [TCMDC-133314] | -23.28% | 
39 | CC(Cc1ccc(OCCCCOc2ccccc2)cc1)NCCC1CCCN1C (stereo not drawn) [TCMDC-140017] | 116.2% | 
40 | Cc1cc(Oc2ccc(-n3ccnc3)cc2)nc(N2CCN(CCCN3CCCC3)CC2)n1 [TCMDC-132208] | 34.43% | 
41 | Cc1ccc2sc(N3CCN(C(=O)c4ccc([N+](=O)[O-])o4)CC3)nc2c1C [TCMDC-124314] | 93.58% | 
42 | NC1=NC(c2ccccc2)(c2cccc(O)c2)C(=O)N1CCCc1ccccc1 (stereo not drawn) [TCMDC-132351] |  | -3.76%
43 | CC(C)CCNC(=O)C1Cc2c([nH]c3cc(Cl)ccc23)C2(CCN(CCc3ccccc3)CC2)N1 (stereo not drawn) [TCMDC-141294] | 25.11% | 
44 | COc1cccc(Nc2nc(C)cc(NCc3ccc(-n4ccnc4)cc3)n2)c1 [TCMDC-133450] | 43.61% | 
45 | CN1CCC(C(=O)Nc2cccc(-c3ccc(-c4nc5cc(C(F)(F)F)ccc5[nH]4)s3)c2)CC1 [TCMDC-132184] | 18.99% | 
46 | CCCc1c(C(=O)NC2CCC(CN3CCC(c4c[nH]c5ccccc45)CC3)CC2)cnn1-c1ccc(Cl)cc1 (stereo not drawn) [TCMDC-140261] | 29.96% | 
47 | CCn1c(SCC(=O)Nc2cc(C(F)(F)F)ccc2Cl)nc2ccccc2c1=O [TCMDC-125426] | 3.057% | 
48 | CC(C)c1ccc(CN2CCC(CNC(=O)c3cc(-c4cccc(Cl)c4)cs3)C2)cc1 (stereo not drawn) [TCMDC-134438] | 95.05% | 
49 | O=C(NCCCCNCC(Cc1cccc(O)c1)c1ccccc1)c1ccc(NC(=O)c2ccc(Cl)cc2)cc1 (stereo not drawn) [TCMDC-138563] | -50.17% | 
50 | CCN1CCC(N(Cc2ccc(-c3ccc(C(F)(F)F)cc3)cc2)C(=O)CCCCn2c(CCc3cccc(F)c3F)nc(=O)c3ccccc32)CC1 [TCMDC-141321] | 85.03% | 
51 | CCN1CCC(N(Cc2ccc(-c3ccc(C(F)(F)F)cc3)cc2)C(=O)Cn2c(SCc3ccc(F)cc3)nc(=O)c3c2CCC3)CC1 [TCMDC-140976] | 69.1% | 
52 | CC(C)(C)C(=O)Nc1ccccc1Oc1ccc(Cl)cc1 [TCMDC-137332] | 6.336% | 

Row | Compound | % Inhibition | % Inhibition (% Inhibition)
53 | NC(N)=NC(=O)Nc1cc(Cl)c(Cl)c(Br)c1 [TCMDC-137463] | -17.34% | 
54 | CC(C)c1ccc(-c2nc3ncc(Cl)cc3[nH]2)cc1 [TCMDC-125093] | 64.2% | 
55 | Cc1cccc2[nH]cc(C3CCN(CCC4CCN(C(=O)/C=C/c5ccc(Cl)c(Cl)c5)CC4)CC3)c12 [TCMDC-140124] | -19.67% | 
56 | Clc1ccccc1CNc1noc(-c2sccc2Br)n1 [TCMDC-134189] | -9.305% | 
57 | O=C(N[C@@H](CC1CCCCC1)C(=O)NCCN1CCOCC1)c1ccc(O)c(-c2ccc(Cl)c(Cl)c2)c1 [TCMDC-140854] | 37.92% | 
58 | COc1ccc(NC(=O)c2ccc(OCCCCCCCOc3ccc(C(=O)Nc4ccc(OC)c(N5CCN(C)CC5)c4)cc3)cc2)cc1N1CCN(C)CC1 [TCMDC-139007] | 102% | 
59 | COCCNCc1cccc(-c2ccc3c(Nc4ccc(Oc5cccnc5)cc4)ccnc3c2)c1 [TCMDC-138487] | 75% | 
60 | COc1ccc(C2C(C(=O)Nc3cc(C)ccc3OC)c3ccccc3C(=O)N2C)cc1 (stereo not drawn) [TCMDC-123595] | 25.42% | 
61 | O=C(/C=C/c1ccc([N+](=O)[O-])cc1)N1CCC(NS(=O)(=O)c2cccc(C(F)(F)F)c2)CC1 [TCMDC-139443] | -15.57% | 
62 | CCCCCCc1c(C)[nH]c2cc(OC)ccc2c1=O [TCMDC-138010] | 73.98% | 
63 | Cc1cccc2nc(-c3ccc(-c4cccc(CN5CCCCC5)c4)s3)[nH]c12.O=C(O)C(F)(F)F [TCMDC-133911] | -13.55% | 
64 | Cc1cccc2[nH]c(-c3cccc(-c4ccc(CN5CCCC5CN)cc4)c3)nc12 (stereo not drawn) [TCMDC-132991] | 36.61% | 
65 | Cc1cccc2[nH]c(-c3ccc(-c4cccc(NC(=O)NCc5ccc(F)cc5)c4)cc3)nc12 [TCMDC-133303] | -66.9% | 
66 | O=C(CCNc1ccnc(NCC2CCCCC2)n1)Nc1ccccc1 [TCMDC-134707] | 16.22% | 
67 | O=S(=O)(Nc1ccc(-c2ccc(CN3CCCC3)cc2)cc1)c1cccc2cccnc12 [TCMDC-136475] | 27.58% | 
68 | Cc1cccc(CC(N)=NCCCCCCN=C(N)Cc2cccc(C)c2)c1 [TCMDC-138135] | -14.49% | 
69 | Cc1ccc(NS(=O)(=O)c2ccc(-c3ccccc3)cc2)c(Cn2cnc(N3CCCNCC3)cc2=O)c1 [TCMDC-133150] | 3.416% | 
70 | CCCc1cc(Cc2cnc(N)nc2N)ccc1OCCCCCC(=O)O [TCMDC-137231] | -22.54% | 
71 | O=C1NC(=O)C(c2ccc(Cl)cc2)=C1Nc1cccc(S(=O)(=O)C(F)(F)F)c1 [TCMDC-139487] | 41.44% | 
72 | Cc1cccc2nc(-c3ccc(-c4ccc(CN5CCCCC5CO)cc4)cc3)[nH]c12.O=C(O)C(F)(F)F (stereo not drawn) [TCMDC-133824] | 10.09% | 
73 | O=C(NCc1ccccc1)Nc1ccc(-c2ccc(-c3nc4ccc(C(F)(F)F)cc4[nH]3)cc2)cc1 [TCMDC-133157] | -8.983% | 
74 | CCN(CC)CCN(Cc1ccc(-c2ccc(Cl)cc2)cc1)C(=O)Cn1c(CCc2cccc(F)c2F)nc(=O)c2ccccc21 [TCMDC-141054] | 39.4% | 
75 | CC(=O)N1c2ccccc2C(C)=CC1(C)C [TCMDC-123928] | -1.243% | 
76 | N#Cc1ccc2[nH]cc(-c3cn4cc(SC5CCCC5)ccc4n3)c2c1 [TCMDC-134705] | -50.98% | 
77 | O=C(Nc1cccc(-c2nc3ccccc3[nH]2)c1)c1ccc(-c2cccc([N+](=O)[O-])c2)o1 [TCMDC-125228] | 18.9% | 
78 | COc1ccccc1/C=C/C(=O)NCCC1CCN(CCCCCNC(=O)/C=C/c2ccc(Cl)c(Cl)c2)CC1 [TCMDC-139999] | 48.92% | 
